Reference: PubChem BioAssay
Active and inactive are the calls of the source.

Legend:
[1] = test system: PRMT1 (protein arginine N-methyltransferase 1); assay: PRMT1 binders on small-molecule microarrays, primary screen, biochemical, small-molecule microarray, 635 nm fluorescence (AID 1088); settings: small-molecule microarray binding, higher = more signal;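 note: binding of Prmt1 protein to compounds spotted on small-molecule microarray slides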
[2] = yeast growth modulation, basal conditions, primary screen, YJM789 clinical isolate, OD600, 24 h (AID 1089);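 note: growth of clinical yeast isolate S. cerevisiae YJM 789 seeded 1000 cells per well; test concentration not given here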; settings: S. cerevisiae YJM789 growth, higher = more signal, called active from +8 up or from −8 down
[3] = fission yeast growth modulation, primary screen, strain 972, OD600, 24 h, no modulator (AID 1090);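 note: basal condition with compound alone and no growth modifier present; test concentration not given here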; settings: S. pombe 972 growth, higher = more signal, called active from +8 up or from −8 down
[4] = S. cerevisiae growth modulation with rapamycin, primary screen, strain BY4716, OD600, 96 h (AID 1091); settings: higher = more signal, called active from +8 up or from −8 down; note: test concentration not given here
[5] = biological target: Torsin-1A-interacting protein 2 (Homo sapiens) (UniProt Q8NFQ8); assay: LULL1 binders on small-molecule microarray, primary screen, cell lysate, human LULL1 lysate, 635/667 nm fluorescence (AID 1092); settings: hLULL1 lysate binding, 635 nm fluorescence, higher = more signal;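 note: probe is lysate of COS7 cells overexpressing human LULL1; score merges per-feature 667 nm fluorescence with signal-to-noise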
Chain of Torsin-1A-interacting protein 2 (Homo sapiens) (Q8NFQ8 whole entry, looked up): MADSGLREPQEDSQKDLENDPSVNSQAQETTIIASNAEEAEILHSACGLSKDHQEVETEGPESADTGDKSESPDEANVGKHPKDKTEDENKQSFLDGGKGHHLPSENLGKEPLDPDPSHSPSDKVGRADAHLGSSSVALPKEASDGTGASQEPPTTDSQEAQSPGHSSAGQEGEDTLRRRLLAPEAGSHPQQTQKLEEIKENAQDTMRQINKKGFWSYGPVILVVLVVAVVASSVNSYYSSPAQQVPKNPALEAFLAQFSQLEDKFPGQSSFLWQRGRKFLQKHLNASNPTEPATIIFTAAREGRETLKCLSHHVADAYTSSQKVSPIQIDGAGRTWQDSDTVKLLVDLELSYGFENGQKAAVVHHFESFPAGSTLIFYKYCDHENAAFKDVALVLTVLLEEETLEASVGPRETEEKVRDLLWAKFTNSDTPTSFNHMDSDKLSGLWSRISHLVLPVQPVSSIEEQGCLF

[6] = E. coli growth modulation, two-sided OD650, primary screen, E. coli filamentation project, strain DRC41, 24 h (AID 1093); settings: OD650, 24 h, higher = more signal, called active from +8 up or from −8 down;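 note: MC1000 strain lacking acrAB efflux and sulA so SOS filamentation is blocked; test concentration not given here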
[7] = small-molecule microarray binders of probe aLefty2, primary screen, biochemical, biotinylated probe, 635/667 nm fluorescence (AID 1094); settings: higher = more signal;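 note: score merges spot fluorescence near 667 nm with spot signal-to-noise ratio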
[8] = test system: Noggin (protein binding on small-molecule microarray); assay: Noggin binders on small-molecule microarray, primary screen, biochemical, 635/667 nm fluorescence (AID 1095); settings: 635 nm fluorescence, higher = more signal;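 note: score merges 667 nm feature fluorescence with signal to noise over triplicate slides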
[9] = biological target: Neurogenic locus notch homolog protein 3 (Homo sapiens) (UniProt Q9UM47); assay: NOTCH3 binders on small-molecule microarray, primary screen, biochemical, 635/667 nm fluorescence (AID 1096); settings: NOTCH3 binding, 635 nm fluorescence, higher = more signal
Chain of Neurogenic locus notch homolog protein 3 (Homo sapiens) (Q9UM47 whole entry, looked up): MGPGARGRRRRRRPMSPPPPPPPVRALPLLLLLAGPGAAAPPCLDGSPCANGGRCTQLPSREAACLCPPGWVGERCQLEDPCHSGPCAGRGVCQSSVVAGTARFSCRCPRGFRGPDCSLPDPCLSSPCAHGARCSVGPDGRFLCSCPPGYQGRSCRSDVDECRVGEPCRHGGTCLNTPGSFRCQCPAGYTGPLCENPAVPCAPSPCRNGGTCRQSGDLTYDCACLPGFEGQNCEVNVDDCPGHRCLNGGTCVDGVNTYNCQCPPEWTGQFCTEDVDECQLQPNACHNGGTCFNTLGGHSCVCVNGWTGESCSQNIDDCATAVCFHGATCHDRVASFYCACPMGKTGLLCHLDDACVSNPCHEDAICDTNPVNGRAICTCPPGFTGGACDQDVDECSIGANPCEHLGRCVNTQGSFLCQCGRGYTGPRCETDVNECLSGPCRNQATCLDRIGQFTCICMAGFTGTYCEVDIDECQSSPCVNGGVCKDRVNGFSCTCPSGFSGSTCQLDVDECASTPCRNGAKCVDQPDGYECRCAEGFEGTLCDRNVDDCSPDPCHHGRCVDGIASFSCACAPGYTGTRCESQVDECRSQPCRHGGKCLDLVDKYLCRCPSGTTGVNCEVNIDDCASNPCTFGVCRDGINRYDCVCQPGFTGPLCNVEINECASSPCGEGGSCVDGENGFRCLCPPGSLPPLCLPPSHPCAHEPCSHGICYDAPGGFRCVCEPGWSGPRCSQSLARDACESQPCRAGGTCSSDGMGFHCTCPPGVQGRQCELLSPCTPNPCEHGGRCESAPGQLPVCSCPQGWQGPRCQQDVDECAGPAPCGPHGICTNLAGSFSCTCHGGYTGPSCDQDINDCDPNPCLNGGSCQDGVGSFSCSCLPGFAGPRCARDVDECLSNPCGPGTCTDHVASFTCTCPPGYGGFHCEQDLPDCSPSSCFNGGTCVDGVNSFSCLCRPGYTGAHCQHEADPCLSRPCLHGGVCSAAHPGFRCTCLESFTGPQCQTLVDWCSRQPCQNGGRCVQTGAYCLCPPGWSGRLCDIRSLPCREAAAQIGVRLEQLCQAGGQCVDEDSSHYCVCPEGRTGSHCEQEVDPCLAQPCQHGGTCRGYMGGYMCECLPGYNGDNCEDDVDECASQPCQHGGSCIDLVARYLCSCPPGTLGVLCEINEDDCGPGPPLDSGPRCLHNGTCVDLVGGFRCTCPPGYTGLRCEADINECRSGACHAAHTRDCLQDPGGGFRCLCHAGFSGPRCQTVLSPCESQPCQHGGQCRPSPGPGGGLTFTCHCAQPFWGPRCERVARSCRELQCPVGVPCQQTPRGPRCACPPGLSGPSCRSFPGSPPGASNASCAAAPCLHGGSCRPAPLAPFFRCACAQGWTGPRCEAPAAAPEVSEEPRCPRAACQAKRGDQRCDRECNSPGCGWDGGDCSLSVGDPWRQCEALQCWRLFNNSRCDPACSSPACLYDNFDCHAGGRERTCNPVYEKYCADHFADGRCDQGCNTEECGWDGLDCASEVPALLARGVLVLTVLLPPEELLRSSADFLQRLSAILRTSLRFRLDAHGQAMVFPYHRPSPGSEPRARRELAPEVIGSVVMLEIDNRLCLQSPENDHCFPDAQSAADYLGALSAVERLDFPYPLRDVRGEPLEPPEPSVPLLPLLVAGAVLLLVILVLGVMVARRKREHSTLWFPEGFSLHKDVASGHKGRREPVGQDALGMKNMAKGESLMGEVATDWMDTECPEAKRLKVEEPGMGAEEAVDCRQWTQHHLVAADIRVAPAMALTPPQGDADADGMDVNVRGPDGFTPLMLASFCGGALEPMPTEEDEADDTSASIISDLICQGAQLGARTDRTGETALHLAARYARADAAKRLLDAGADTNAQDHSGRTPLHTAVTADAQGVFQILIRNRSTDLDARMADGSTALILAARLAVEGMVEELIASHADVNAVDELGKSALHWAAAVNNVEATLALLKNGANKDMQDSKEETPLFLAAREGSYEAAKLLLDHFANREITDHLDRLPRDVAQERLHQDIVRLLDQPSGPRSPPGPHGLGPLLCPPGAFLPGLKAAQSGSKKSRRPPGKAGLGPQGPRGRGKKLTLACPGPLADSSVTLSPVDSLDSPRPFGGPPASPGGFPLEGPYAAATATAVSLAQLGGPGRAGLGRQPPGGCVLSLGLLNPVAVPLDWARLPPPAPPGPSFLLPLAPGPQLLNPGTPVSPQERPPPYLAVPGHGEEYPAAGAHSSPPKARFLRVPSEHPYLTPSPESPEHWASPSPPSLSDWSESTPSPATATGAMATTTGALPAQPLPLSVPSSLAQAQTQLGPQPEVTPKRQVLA

[10] = small-molecule microarray binders of probe aEGFR, primary screen, biochemical, biotinylated probe, 635/667 nm fluorescence (AID 1097); settings: higher = more signal;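 note: probe is a biotinylated anti-EGFR antibody binding compounds printed on slides; score combines fluorescence near 667 nm and signal to noise of each spot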
[11] = test system: Plasmodium falciparum Sir2 (PF13_0152, Sir2A); assay: pfSir2 binders on small-molecule microarrays, primary screen, biochemical, small-molecule microarray, 635 nm fluorescence (AID 1098); settings: small-molecule microarray binding, fluorescence 635 nm; higher = more signal;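 note: score merges spot fluorescence intensity with its signal-to-noise ratio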
[12] = small-molecule microarray binders of probe aDKK1, primary screen, biochemical, biotinylated probe, 635/667 nm fluorescence (AID 1099); settings: higher = more signal;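 note: score merges 667nm spot fluorescence with signal to noise across triplicate slides; reference of the scale not given here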
[13] = small-molecule microarray binders of probe aCHRDL2, primary screen, biochemical, biotinylated probe, 635/667 nm fluorescence (AID 1100); settings: higher = more signal
[14] = splicing luciferase reporter signal modulators, primary screen, spliceosome inhibition project, cell-based, HEK293, splice +/- reporter (AID 1101); settings: luminescence, 24 h, higher = more signal, called active from +8 up or from −8 down;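 note: HEK293 cells carrying a splicing-competent luciferase reporter gene; test concentration not given here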
[15] = biological target: Fibroblast growth factor 10 (Homo sapiens) (UniProt O15520); assay: FGF10 binders on small-molecule microarrays, primary screen, biochemical, small-molecule microarray, 635 nm fluorescence (AID 1102); settings: FGF10 binding, fluorescence 635 nm, higher = more signal
Chain of Fibroblast growth factor 10 (Homo sapiens) (O15520 whole entry, looked up): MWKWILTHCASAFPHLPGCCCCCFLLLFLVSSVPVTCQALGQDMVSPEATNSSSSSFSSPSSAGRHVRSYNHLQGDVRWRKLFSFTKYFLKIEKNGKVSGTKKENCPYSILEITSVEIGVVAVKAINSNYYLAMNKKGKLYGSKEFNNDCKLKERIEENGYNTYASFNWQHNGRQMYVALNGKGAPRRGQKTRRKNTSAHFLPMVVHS

[16] = test system: glycogen synthase kinase-3 (GSK3A per assay name; protocol says GSK3B); assay: GSK3 binders on small-molecule microarrays, primary screen, biochemical, small-molecule microarray, 635 nm fluorescence, GSK3A (AID 1103); settings: small-molecule microarray binding, fluorescence 635 nm; higher = more signal; note: the record names both GSK3A and GSK3B
[17] = biological target: Epidermal growth factor receptor (Homo sapiens) (UniProt P00533); assay: EGFR binders on small-molecule microarrays, primary screen, biochemical, small-molecule microarray, 635 nm fluorescence (AID 1104); settings: EGFR binding, higher = more signal;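 note: score merges 667 nm emission intensity with spot signal to noise over triplicate slides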
Chain of Epidermal growth factor receptor (Homo sapiens) (P00533 whole entry, looked up): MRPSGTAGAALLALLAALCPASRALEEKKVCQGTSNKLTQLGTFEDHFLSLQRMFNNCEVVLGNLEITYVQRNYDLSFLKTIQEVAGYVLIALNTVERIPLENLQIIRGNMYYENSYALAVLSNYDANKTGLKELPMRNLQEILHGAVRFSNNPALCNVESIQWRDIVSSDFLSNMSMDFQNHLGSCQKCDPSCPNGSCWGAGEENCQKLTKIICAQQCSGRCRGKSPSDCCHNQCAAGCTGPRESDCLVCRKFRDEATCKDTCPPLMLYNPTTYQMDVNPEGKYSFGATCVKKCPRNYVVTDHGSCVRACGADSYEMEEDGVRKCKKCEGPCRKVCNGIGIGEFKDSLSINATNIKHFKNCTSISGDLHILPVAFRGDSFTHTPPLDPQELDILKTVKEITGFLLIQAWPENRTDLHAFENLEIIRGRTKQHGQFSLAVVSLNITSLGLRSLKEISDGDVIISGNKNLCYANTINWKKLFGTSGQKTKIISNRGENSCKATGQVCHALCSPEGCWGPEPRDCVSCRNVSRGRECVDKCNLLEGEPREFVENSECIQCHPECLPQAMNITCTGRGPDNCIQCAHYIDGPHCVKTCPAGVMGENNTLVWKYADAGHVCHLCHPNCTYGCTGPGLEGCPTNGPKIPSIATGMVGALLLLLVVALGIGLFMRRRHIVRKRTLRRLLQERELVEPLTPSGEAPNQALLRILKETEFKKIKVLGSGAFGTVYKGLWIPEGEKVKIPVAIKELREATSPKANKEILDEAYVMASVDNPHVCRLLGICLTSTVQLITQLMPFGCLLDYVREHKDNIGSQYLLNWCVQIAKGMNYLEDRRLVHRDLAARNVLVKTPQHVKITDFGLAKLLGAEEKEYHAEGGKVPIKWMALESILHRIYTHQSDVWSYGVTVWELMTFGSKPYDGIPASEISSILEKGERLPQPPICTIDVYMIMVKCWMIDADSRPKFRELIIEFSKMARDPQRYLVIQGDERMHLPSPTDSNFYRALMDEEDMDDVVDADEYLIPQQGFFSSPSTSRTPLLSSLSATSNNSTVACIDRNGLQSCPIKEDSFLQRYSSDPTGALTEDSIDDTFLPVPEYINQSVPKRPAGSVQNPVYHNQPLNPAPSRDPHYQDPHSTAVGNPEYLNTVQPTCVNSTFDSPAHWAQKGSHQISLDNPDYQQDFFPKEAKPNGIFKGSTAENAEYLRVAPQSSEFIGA

[18] = biological target: Follistatin-related protein 3 (Homo sapiens) (UniProt O95633); assay: FSTL3 binders on small-molecule microarrays, primary screen, biochemical, small-molecule microarray, 635 nm fluorescence (AID 1105); settings: FSTL3 binding, higher = more signal;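 note: score merges emission near 667 nm and signal to noise per printed spot across three slides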
Chain of Follistatin-related protein 3 (Homo sapiens) (O95633 whole entry, looked up): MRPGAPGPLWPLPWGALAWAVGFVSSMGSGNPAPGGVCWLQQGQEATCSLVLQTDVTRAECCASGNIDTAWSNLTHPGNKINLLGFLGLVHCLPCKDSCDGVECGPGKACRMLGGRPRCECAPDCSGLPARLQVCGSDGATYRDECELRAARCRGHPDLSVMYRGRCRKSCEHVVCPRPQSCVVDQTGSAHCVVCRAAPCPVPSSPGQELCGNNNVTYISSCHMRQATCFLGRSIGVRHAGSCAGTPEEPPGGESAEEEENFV

[19] = biological target: Dickkopf-related protein 1 (Homo sapiens) (UniProt O94907); assay: DKK1 binders on small-molecule microarrays, primary screen, biochemical, small-molecule microarray, 635 nm fluorescence scan (AID 1106); settings: DKK1 binding, higher = more signal;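 note: score merges emission near 667 nm with signal to noise over three replicate slides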
Chain of Dickkopf-related protein 1 (Homo sapiens) (O94907 whole entry, looked up): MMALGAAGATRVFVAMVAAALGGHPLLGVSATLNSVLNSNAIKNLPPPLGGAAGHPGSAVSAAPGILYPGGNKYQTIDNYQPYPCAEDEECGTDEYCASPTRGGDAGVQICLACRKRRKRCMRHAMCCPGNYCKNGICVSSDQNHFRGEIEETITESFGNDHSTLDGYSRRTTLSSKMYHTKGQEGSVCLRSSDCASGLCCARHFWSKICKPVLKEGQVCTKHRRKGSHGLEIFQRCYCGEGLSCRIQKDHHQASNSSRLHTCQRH

[20] = test system: Inhibin beta A chain (activin A); assay: INHBA (activin A) binders on microarrays, primary screen, biochemical, small-molecule microarray, 635 nm fluorescence scan (AID 1107); settings: small-molecule microarray binding, higher = more signal;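 note: mouse activin A protein probed at 4.33 µg/mL on printed slides; score merges bound-protein fluorescence near 667 nm with spot signal-to-noise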

Compound	composite z-score [1]	z-score [2]	z-score [3]	z-score [4]	composite z-score [5]	z-score [6]	composite z-score [7]	composite z-score [8]	composite z-score [9]	composite z-score [10]	composite z-score [11]	composite z-score [12]	composite z-score [13]	z-score [14]	composite z-score [15]	composite z-score [16]	composite z-score [17]	composite z-score [18]	composite z-score [19]	composite z-score [20]
Cc1ccc(C(C)CC(O)C2C=CC3C(=O)N(C)C(=O)C3N2Nc2ccccc2)o1 (stereo not given)	1.55	0.121 (inactive)	0.388 (inactive)	0.651 (inactive)	0.788	-1.47 (inactive)	0.0997	0.555	1.07	-0.0167	0.84	0.169	0.778	1.27 (inactive)	1.19	1.25	1	1.39	0.593	0.989
CN1C(=O)C2C(C1=O)C1C=C(c3ccc(CO)cc3)C2C(C2CC2)N1C (stereo not given)	-0.346	0.724 (inactive)	-1.36 (inactive)	2.59 (inactive)	0.956	0.689 (inactive)	-0.209	0.102	-0.414	-0.229	0.028	-0.152	0.0977	-0.0431 (inactive)	0.192	0.249	0.35	-0.463	-0.143	0.304
COCCOC(=O)N1C(=O)[C@@]2(c3cc(C#CCC(C(=O)OC)C(=O)OC)ccc31)[C@H](c1ccc(O)cc1)N1[C@H](c3ccccc3)[C@H](c3ccccc3)OC(=O)[C@H]1[C@@H]2C(=O)Nc1nc2ccccc2s1	1.53	0.978 (inactive)	0.583 (inactive)	0.0726 (inactive)	2.76	0.338 (inactive)	0.0424	1.39	1.04	0.106	1.54	0.595	0.481	-1.12 (inactive)	0.972	1.27	0.594	1.38	0.91	1.11
O=C(NCC(O)CO)[C@@]1(CCS(=O)(=O)c2ccccc2)N=C(c2ccc(OCCCO)cc2)O[C@H]1c1ccccc1 (stereo not given in full)	0.845	-0.717 (inactive)	-0.908 (inactive)	-0.163 (inactive)	3.56	-0.328 (inactive)	0.471	-0.562	-0.196	0.144	1.11	1.27	0.985	-0.809 (inactive)	0.303	0.235	-0.928	-0.555	-1.1	0.801
CCOC(=O)c1cn(C[C@H](Cc2ccccc2)NC(=O)N[C@H](CO)CCc2oc(C(C)=O)c(C(=O)OC)c2C(=O)OC)nn1	1.54	0.511 (inactive)	-0.342 (inactive)	0.018 (inactive)	1.36	-0.616 (inactive)	-0.0615	1.15	1.08	0.272	0.559	0.0549	-0.398	-1.1 (inactive)	1.37	1.28	0.956	1.49	1.1	-0.0083
CCCNC(=O)[C@@]1(c2ccc([N+](=O)[O-])cc2)CC(=O)N(C(C)C)[C@@H]1c1ccc(CO)cc1	-0.854	-0.836 (inactive)	-1 (inactive)	-0.594 (inactive)	1.41	0.353 (inactive)	-0.268	-1.27	-0.124	-0.278	0.928	-0.0525	0.985	-0.27 (inactive)	-0.853	-0.664	-1.52	-0.546	-0.695	-0.251
O=C1N(Cc2ccccc2)c2ccccc2C[C@@]12COC(c1ccc(OCCCO)cc1)=N2	1.56	-0.91 (inactive)	-1.56 (inactive)	2.83 (inactive)	3	1.54 (inactive)	0.249	1.07	0.944	-0.0238	1.32	1.79	1.12	-0.136 (inactive)	0.596	1.31	-0.433	0.0633	-0.318	1.13
COc1ccc([Si](C)(C)[C@@H]2[C@@H](CC(=O)N3CCC[C@H]3CO)O[C@]3(C(=O)N(Cc4cccc(N5CCCCC5=O)c4)c4ccccc43)[C@H]2C)cc1	1.57	-0.965 (inactive)	-0.388 (inactive)	0.1 (inactive)	1.89	0.807 (inactive)	-0.183	0.894	0.625	-0.0828	1.29	-0.246	-0.115	0.238 (inactive)	0.32	0.523	0.0941	0.747	0.414	0.27
COC(=O)[C@H](Cc1ccccc1)N1CC2=CCCC=C[C@@H]2[C@H]1[C@H](O)Cc1ccccc1	0.438	-1.09 (inactive)	-2.01 (inactive)	-0.172 (inactive)	0.626	-0.496 (inactive)	-0.0632	1.15	0.215	-0.111	1.33	-0.192	-0.306	-0.477 (inactive)	0.363	0.171	-0.244	0.525	0.29	0.702
O=C(NCCN1CCOCC1)[C@@H]1c2ccccc2C(=O)N(Cc2ccccc2C(F)(F)F)[C@H]1c1ccc(CO)cc1	1.56	-0.451 (inactive)	-0.539 (inactive)	-0.705 (inactive)	1.81	0.75 (inactive)	-0.525	-0.982	-0.842	-0.403	0.99	-0.745	-0.31	-0.422 (inactive)	-0.393	0.0726	-1.11	-0.708	-1.28	-0.735
